Source: PubChem BioAssay (NCI)
Compounds without any hit were thinned out: in the full panel of roughly 79,000, 15% have a hit. Calls of active or inactive are those of the source. Rule as the data show it: active = growth inhibition above about 70%; inactive = the rest.

Columns and labels:
[1] = NCI Yeast Anticancer Drug Screen. Data for the rad52 strain (AID 147);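 also: 0% = growth of vehicle-treated control cultures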; details: S. cerevisiae rad52 mutant growth inhibition, stronger effect = higher value
In short: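 Growth of repair-deficient yeast cells was compared between compound-treated and vehicle-treated cultures to give percent inhibition.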

[2] = NCI Yeast Anticancer Drug Screen. Data for the wt1 strain (AID 149);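 also: 0% = growth of vehicle-treated wt1 cultures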; details: S. cerevisiae wt1 strain (SPY 50644) growth inhibition, stronger effect = higher value
In short: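 Growth inhibition read against vehicle controls after compound exposure of the wt1 yeast strain.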

[3] = NCI Yeast Anticancer Drug Screen. Data for the rad50EPP+ strain (AID 151);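 also: 0% = growth of vehicle-treated control cultures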; details: S. cerevisiae rad50 mutant strain, stronger effect = higher value
In short: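 Measured: growth inhibition of rad50EPP+ yeast. Reference: vehicle-treated controls. Screen uses strains with defined genetic alterations in DNA damage repair or cell cycle control.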

[4] = NCI Yeast Anticancer Drug Screen. Data for the mgt1 strain (AID 153); details: S. cerevisiae mgt1 mutant growth inhibition, stronger effect = higher value
In short: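 Compounds were applied to mgt1 mutant yeast, and growth was then compared against vehicle-treated control cultures to give percent inhibition.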

[5] = NCI Yeast Anticancer Drug Screen. Data for the rad50 strain (AID 155);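 also: 0% = growth of vehicle-only cultures of the same strain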; details: S. cerevisiae rad50 strain growth inhibition, stronger effect = higher value
In short: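 Readout: growth inhibition relative to vehicle-treated cultures. Compound exposure was carried out in a genetically defined yeast strain deficient in DNA damage repair.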

[6] = NCI Yeast Anticancer Drug Screen. Data for the mec2-1 strain (AID 157); details: S. cerevisiae mec2-1 strain, stronger effect = higher value
In short: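 Compounds were applied to mec2-1 yeast cells. Their growth was then compared with that of vehicle-treated cultures to give growth inhibition.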

[7] = NCI Yeast Anticancer Drug Screen. Data for the rad14 strain (AID 159);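 also: 0% = growth of vehicle-treated control cultures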; details: S. cerevisiae rad14 strain growth inhibition, stronger effect = higher value
In short: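 Growth inhibition vs vehicle controls; genetically altered yeast strain (DNA damage repair defect) treated with test compounds.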

[8] = NCI Yeast Anticancer Drug Screen. Data for the sgs1 mgt1 strain (AID 161);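 also: 0% = growth of cultures given vehicle only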; details: S. cerevisiae sgs1 mgt1 strain, stronger effect = higher value
In short: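 This yeast growth screen uses a strain with defined DNA-repair lesions; compound-treated growth is compared with vehicle-treated growth.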

[9] = NCI Yeast Anticancer Drug Screen. Data for the CLN2oe strain (AID 163);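 also: 0% = growth of vehicle-only control cultures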; details: S. cerevisiae CLN2oe strain, stronger effect = higher value
In short: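 Cells of an engineered yeast line with disturbed cell-cycle regulation are treated with compound. Inhibition of growth is then calculated relative to the vehicle-treated reference.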

[10] = NCI Yeast Anticancer Drug Screen. Data for the cln2 rad14 strain (AID 165);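 also: 0% = growth equal to vehicle treated cultures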; details: S. cerevisiae cln2 rad14 strain, stronger effect = higher value
In short: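 Strain: cln2 rad14 yeast, altered in cell cycle control and DNA damage repair. Read-out: growth inhibition vs vehicle.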

[11] = NCI Yeast Anticancer Drug Screen. Data for the bub3 strain (AID 167); details: S. cerevisiae bub3 mutant strain, stronger effect = higher value
In short: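 Readout: yeast growth inhibition, expressed relative to vehicle-only wells. The test organism is a mutant strain from a panel with lesions in DNA repair or checkpoint genes.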

[12] = NCI Yeast Anticancer Drug Screen. Data for the wt2 strain (AID 169);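 also: 0% = growth of vehicle-treated yeast cultures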; details: S. cerevisiae wt2 strain growth inhibition, stronger effect = higher value
In short: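 Growth of compound-treated yeast is measured and expressed as inhibition relative to vehicle-only controls.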

[13] = NCI Yeast Anticancer Drug Screen. Data for the mlh1 strain (AID 171);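 also: 0% = growth of vehicle-treated control cultures of the same strain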; details: S. cerevisiae mlh1 strain growth inhibition, stronger effect = higher value
In short: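 Test agents were incubated with yeast bearing a defined DNA damage repair or cell cycle control alteration; values are growth inhibition normalised to vehicle-treated cultures.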

[14] = NCI Yeast Anticancer Drug Screen. Data for the sgs1 strain (AID 173);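 also: 0% = growth of vehicle-only control cultures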; details: S. cerevisiae sgs1 mutant, stronger effect = higher value
In short: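 Strain with an altered DNA repair or cell cycle pathway exposed to compound. Growth then measured. Value = inhibition versus vehicle control.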

[15] = NCI Yeast Anticancer Drug Screen. Data for the mlh1 rad18 strain (AID 175); details: S. cerevisiae mlh1 rad18 strain growth inhibition, stronger effect = higher value
In short: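 A repair-deficient yeast strain is exposed to test compound, and growth is scored relative to vehicle-treated controls.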

[16] = NCI Yeast Anticancer Drug Screen. Data for the rad18 strain (AID 177); details: S. cerevisiae rad18 mutant growth inhibition, stronger effect = higher value
In short: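 DNA-repair-defective yeast; compound treatment; growth inhibition scored against vehicle.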

[17] = at 5.0 µM (retest, dose inferred, filed as 0.5)
[18] = at 50.0 µM (retest, dose inferred, filed as 5.0)

Measured: growth inhibition

Nc1ccc(F)cc1S
active: [1]; at 100.0 µM 98% | [2]; at 33.0 µM 92% | [2]; at 100.0 µM 99% | [3]; at 100.0 µM 97% | [4]; at 33.0 µM 92% | [4]; at 100.0 µM 98% | [5]; [18] 91% | [5]; at 100.0 µM 98% | [6]; at 33.0 µM 81% | [6]; [18] 99% | [6]; at 50.0 µM 85.8% | [6]; at 100.0 µM 98% | [7]; at 33.0 µM 70% | [7]; at 100.0 µM 97% | [8]; [18] 100% | [8]; at 50.0 µM 80.5% | [9]; at 100.0 µM 94% | [10]; [18] 88% | [10]; at 50.0 µM 85.4% | [11]; at 33.0 µM 73% | [11]; [18] 99% | [11]; at 50.0 µM 87.5% | [11]; at 100.0 µM 98% | [12]; at 33.0 µM 95% | [12]; at 100.0 µM 98% | [13]; at 33.0 µM 83% | [13]; at 100.0 µM 98% | [14]; at 100.0 µM 97% | [15]; [18] 76% | [15]; at 50.0 µM 89.3% | [16]; at 33.0 µM 71% | [16]; at 100.0 µM 97%
inactive: [1]; at 1.2 µM -2% | [1]; at 3.7 µM -15% | [1]; at 11.0 µM -11% | [1]; at 33.0 µM 60% | [2]; at 1.2 µM -7% | [2]; at 3.7 µM 1% | [2]; at 11.0 µM 6% | [3]; at 1.2 µM -19% | [3]; at 3.7 µM -19% | [3]; at 11.0 µM -37% | [3]; at 33.0 µM 55% | [4]; at 1.2 µM -15% | [4]; at 3.7 µM -20% | [4]; at 11.0 µM 12% | [5]; at 1.2 µM -23% | [5]; at 3.7 µM -40% | [5]; [17] 16% | [5]; at 11.0 µM -14% | [5]; at 33.0 µM 61% | [5]; at 50.0 µM 51.1% | [6]; at 1.2 µM -16% | [6]; at 3.7 µM -15% | [6]; [17] 9% | [6]; at 11.0 µM 8% | [7]; at 1.2 µM -32% | [7]; at 3.7 µM -18% | [7]; at 11.0 µM -14% | [8]; [17] 31% | [9]; at 1.2 µM -70% | [9]; at 3.7 µM -50% | [9]; at 11.0 µM -24% | [9]; at 33.0 µM 43% | [10]; [17] 46% | [11]; at 1.2 µM -33% | [11]; at 3.7 µM -15% | [11]; [17] 61% | [11]; at 11.0 µM 18% | [12]; at 1.2 µM 4% | [12]; at 3.7 µM -8% | [12]; at 11.0 µM 56% | [13]; at 1.2 µM -20% | [13]; at 3.7 µM -19% | [13]; at 11.0 µM 2% | [14]; at 1.2 µM -16% | [14]; at 3.7 µM -24% | [14]; at 11.0 µM -14% | [14]; at 33.0 µM 46% | [15]; [17] 15% | [16]; at 1.2 µM -28% | [16]; at 3.7 µM -30% | [16]; at 11.0 µM 1%

C[C@@](O)(/C=C/[C@H]1CC=CC(=O)O1)[C@@H](C[C@@H](O)\C=C/C=C\C=C\CO)OP(=O)(O)O
inactive: [1]; at 1.2 µM 26% | [1]; at 3.7 µM 22% | [1]; at 11.0 µM 37% | [1]; at 33.0 µM 66% | [2]; at 1.2 µM 18% | [2]; at 3.7 µM 13% | [2]; at 11.0 µM 15% | [2]; at 33.0 µM 35% | [3]; at 1.2 µM 18% | [3]; at 3.7 µM 15% | [3]; at 11.0 µM 17% | [3]; at 33.0 µM 25% | [3]; at 100.0 µM 33% | [4]; at 1.2 µM 33% | [4]; at 3.7 µM 28% | [4]; at 11.0 µM 33% | [4]; at 33.0 µM 51% | [5]; at 1.2 µM 27% | [5]; at 3.7 µM 30% | [5]; [17] 1% | [5]; at 11.0 µM 41% | [5]; at 33.0 µM 62% | [5]; [18] 53% | [5]; at 50.0 µM 67.2% | [6]; at 1.2 µM 9% | [6]; at 3.7 µM 22% | [6]; [17] -2% | [6]; at 11.0 µM 25% | [6]; at 33.0 µM 46% | [6]; [18] 34% | [6]; at 50.0 µM 50.6% | [7]; at 1.2 µM 9% | [7]; at 3.7 µM 13% | [7]; at 11.0 µM 11% | [7]; at 33.0 µM 50% | [8]; [17] 17% | [8]; [18] 60% | [9]; at 1.2 µM 46% | [9]; at 3.7 µM 26% | [9]; at 11.0 µM 25% | [9]; at 33.0 µM 54% | [10]; [17] 5% | [10]; [18] 17% | [10]; at 50.0 µM 42.6% | [11]; at 1.2 µM 29% | [11]; at 3.7 µM 45% | [11]; [17] 34% | [11]; at 11.0 µM 63% | [12]; at 1.2 µM 4% | [12]; at 3.7 µM 19% | [12]; at 11.0 µM 20% | [12]; at 33.0 µM 39% | [13]; at 1.2 µM 21% | [13]; at 3.7 µM 20% | [13]; at 11.0 µM 34% | [13]; at 33.0 µM 61% | [14]; at 1.2 µM 33% | [14]; at 3.7 µM 32% | [14]; at 11.0 µM 42% | [14]; at 33.0 µM 59% | [16]; at 1.2 µM 40% | [16]; at 3.7 µM 34% | [16]; at 11.0 µM 41% | [16]; at 33.0 µM 54%
active: [1]; at 100.0 µM 90% | [2]; at 100.0 µM 81% | [4]; at 100.0 µM 86% | [5]; at 100.0 µM 92% | [6]; at 100.0 µM 84% | [7]; at 100.0 µM 94% | [8]; at 50.0 µM 73% | [9]; at 100.0 µM 82% | [11]; at 33.0 µM 86% | [11]; [18] 91% | [11]; at 50.0 µM 86.1% | [11]; at 100.0 µM 93% | [12]; at 100.0 µM 88% | [13]; at 100.0 µM 88% | [14]; at 100.0 µM 90% | [16]; at 100.0 µM 84%
